Out of some 69,000 compounds screened, about 8,600 (12%) showed an effect of 50% or more. Many of the other results were omitted from the sample, so strong results are more common in it than they were.
Tested on: Plasmodium berghei
Experiment: Screen against P. berghei liver stage (PbLuc), transformed with Luciferase, at 10uM
Assay type: functional, HepG2
Settings: tested at 10 uM

Row | Structure (SMILES) | INHIBITION [%]
1 | Cc1ccc(-c2nc(CN3CCn4c(C)nnc4C3)cs2)o1 | -31.8
2 | CN(C)S(=O)(=O)N1CCCC(c2cccc(Cc3ccc(F)cc3)n2)C1 (centres undefined) | 96
3 | CCc1nc(CN(C)C2CCN(CC(=O)N3CCOCC3)C2)no1 (centres undefined) | 22.3
4 | COc1ncccc1CNC(=O)Nc1ccc(N(C)C)nc1 | 15.6
5 | O=C(CC1CCCC1)Nc1ccc(-n2cc(Br)cn2)nc1 | 24.8
6 | COc1cc(NCC(c2ccccn2)N(C)C)ncn1 (centres undefined) | 53.6
7 | CC(C)(C)c1nnc2n1C(C(=O)N1CCOCC1)CC2 (centres undefined) | -3.93
8 | CN1CCN(C2CCN(Cc3noc(-c4ccccc4)n3)CC2)C1=O | 8.11
9 | Cc1nc(Nc2ncc(C)s2)cc(C2CCCN2S(C)(=O)=O)n1 (centres undefined) | 50.8
10 | CCOc1ccc(NC(=O)N2CCNC(=O)C2)c(C(F)(F)F)c1 | 40.2
11 | Cc1nc(C(C)C)sc1C(=O)NCCn1ccnc1 | 29.8
12 | O=C(NC1CCCN(CCc2ccccc2)C1)c1cnccn1 (centres undefined) | -0.29
13 | Cc1nn(C)c(Cl)c1S(=O)(=O)N(C)C | 12.3
14 | Cc1ccc(CN2CCC[C@]3(C(=O)O)CN(C)C[C@@H]3C2)s1 | 6.79
15 | NC(=O)Cn1c(CO)cnc1SCC(=O)NCc1ccccc1Cl | -20.8
16 | CN1CC(=O)N(c2ccsc2)CC12CCN(C(=O)CC1CCCC1)C2 (centres undefined) | 21.8
17 | COc1ccc(CN2C[C@@H]3CCCO[C@@H]3[C@H](NS(C)(=O)=O)C2)cc1 | 2.01
18 | CCSc1ccc(C(=O)N2CCC3(CCC(=O)N(C)C3)CC2)s1 | 20.3
19 | Cc1nc(C(C)NC(=O)c2cn(Cc3ccc(Cl)cc3)nn2)n[nH]1 (centres undefined) | 39.9
20 | CN(C)C(=O)N1CC2(CCNCC2)c2cc(F)ccc21 | -15.5
21 | O=C(CN1CCC(c2ccnn2CCO)CC1)NCC1CC1 | 33.3
22 | Cc1ccc(CN2C[C@@H]3CCCO[C@@H]3[C@H](NS(C)(=O)=O)C2)o1 | 46.6
23 | CCNc1ncc(C(=O)NCCc2csc(CSC)n2)cn1 | 51.8
24 | Cc1cccc(-c2nccn2-c2cccc(CC(=O)O)c2)n1 | 11.9
25 | COCCC(=O)N1C[C@H](C(C)C)[C@@H](N(C)C)C1 | 19.4
26 | CSc1ccc(CN(CCO)C(=O)CCc2cccc(F)c2)cc1 | -1.04
27 | c1cnc(N2CCC(OCC3CCCCO3)CC2)nc1 (centres undefined) | 31.1

Row | Structure (SMILES) | INHIBITION [%]
28 | O=C(O)CCC(=O)N1CCN(CC2CC2)c2ncccc2C1 | 82
29 | Cn1c(CCN2CCN(c3ccc(O)cc3)CC2)nc2ccccc21 | 61.9
30 | CN(C)c1cccc(C2CCN(c3ncccn3)CC2)n1 | 48
31 | CCc1ccc(C(C)NC(=O)N2CCC(n3cncn3)CC2)cc1 (centres undefined) | -73.1
32 | Cc1nc(C)n(CC2CN(c3ncccc3C#N)CCO2)n1 (centres undefined) | -14.7
33 | CNC(=O)C(C)(C)N1CCC[C@H]1C(=O)NCCN(C)C | 49.4
34 | Cc1cc(CN2CCC(O)(Cn3ccc4ncccc43)CC2)c(C)s1 | 23.2
35 | Cn1ncc2c(N3CCC3)nc(-c3ccncc3)nc21 | -3.83
36 | NCC1CCCN(c2nc(-c3ccccc3)nc3c2CCNCC3)C1 (centres undefined) | 19.5
37 | Cc1csc(N2CCN(CC(=O)Nc3cccnc3)CC2C)n1 (centres undefined) | 11.9
38 | CCc1ncc2c(n1)CN(CC(=O)Nc1cccnc1)CC2 | 19.4
39 | CN1CCO[C@@H]2CN(C(=O)c3ccc4ncccc4c3)CC[C@@H]2C1 | 58.4
40 | O=C(CN1CCC(c2ccnn2CCO)CC1)NCc1ccco1 | 58.5
41 | CC(=O)c1cc(CN2CCCC23CCN(c2ccccn2)CC3)cs1 | 12.7
42 | CN(C)C(=O)NCc1cc(=O)n2c(n1)CN(Cc1ccoc1)CCC2 | 5.41
43 | Cc1cc(N2CCN(Cc3ccccc3)CC(O)C2)cc(C)n1 (centres undefined) | 36.8
44 | Cc1oc(C(=O)O)cc1S(=O)(=O)Nc1cc(F)ccc1F | 21
45 | CN(C)CCN1CCOCC2(CCN(Cc3ccc[nH]3)CC2)C1 | -7.94
46 | CN1CCC(NC(=O)[C@H]2CC[C@@H]3[C@@H](CCN3c3ncccn3)O2)CC1 | 18.5
47 | COCCn1ccc(NCc2sccc2C)n1 | -60.1
48 | c1cnc(N2CCCC(c3cncc(-n4ccnc4)n3)C2)nc1 (centres undefined) | 15.9
49 | N#Cc1cc2c(=O)n(CC(O)Cc3ccccc3)ccc2[nH]c1=O (centres undefined) | 25.9
50 | Cc1cc(C)cc(CN2CCN(Cc3cccc(CCN)c3)CC2=O)c1 | 67.7
51 | O=C(NCCc1ccc(I)s1)N1CCC1 | -7.31
52 | c1ccc(CN2CCOC3(COCCN(c4ncccn4)C3)C2)nc1 (centres undefined) | 20.1
53 | COc1ccc(CNCC2CN(C3CC3)CCO2)cc1OC (centres undefined) | -13.6
54 | O=c1c2sccc2nc2n1CCN(Cc1ccsc1)CC2 | 5.11

Row | Structure (SMILES) | INHIBITION [%]
55 | Cc1ccc(CCCC(=O)N2CCN(C3CCCN(C)C3)CC2)s1 (centres undefined) | 15.7
56 | Cc1ccc(N2CCO[C@H]3CN(Cc4cccs4)C[C@H]32)nn1 | 88.2
57 | Cc1occc1C(=O)N1C[C@@H](C(=O)NCc2ccco2)C[C@H]2OCC[C@H]21 | 32.2
58 | Cc1ccc(C)c(CN(C)Cc2nnc3ccccn23)c1 | 9.45
59 | CC(=O)N1CCN(C(=O)c2cnn(-c3ccccc3Cl)c2)CC1 | 56.1
60 | CN1CCN(Cc2cn3c(n2)CN(Cc2ccncc2)CC3)CC1 | 82.9
61 | COCCN1C[C@@H]2[C@@H](OC)CCN(C(=O)c3cccc(OC)c3)[C@@H]2C1 | 11.6
62 | CN1CCN(C2CCN(CCOc3cccc(F)c3)CC2)C1=O | 5.9
63 | CC(C)[C@H](NS(C)(=O)=O)C(=O)NCc1cc(-c2cccc(Cl)c2)nn1C | 45.6
64 | CC(C)COc1cncc(N2CCCN(CC(F)(F)F)CC2)n1 | -1.04
65 | COc1cccc([C@H]2CN(C(=O)c3scc4c3CCCC4)C[C@@H]2N)c1 | 60.1
66 | OCCC1CN(c2ncnc3[nH]cnc23)CCN1Cc1ccccc1 (centres undefined) | 62.4
67 | Cc1ncsc1CN1C[C@@H]2COC[C@]2(CNC(=O)c2ccccc2)C1 | -49.6
68 | CCOCCC1(CNC(=O)c2ccncc2)CCC1 | -37.7
69 | CCN(C)c1ccc(CNS(=O)(=O)CC2CCCO2)cc1F (centres undefined) | 24.4
70 | CS(=O)(=O)N1CCOCC2(CCN(C(=O)c3cnccn3)CC2)C1 | -6.23
71 | COCCNC(=O)CCN1C(=O)CC2(CCCC2)C1=O | 29
72 | O=C(c1cnc(-c2noc3cc(N4CCCC4)ccc23)s1)N1CCCC1 | 8.31
73 | CCCN(C1CCc2ccccc2C1)S(C)(=O)=O (centres undefined) | 2.97
74 | Cc1nc(C)c(CN2CCC(N(C)Cc3noc(C4CC4)n3)C2)s1 (centres undefined) | -19.9
75 | CCc1nnc(CNC(=O)CCC2CCCN(C)C2)s1 (centres undefined) | -57.5
76 | CCNCc1ccc(OCc2ccc3c(c2)OCCO3)cc1 | 67.3
77 | O=C(CCOc1ccccc1)N1CCC(Nc2cccnn2)CC1 | 50.4
78 | CC(=O)N1N=C(c2cccs2)OC1C(=O)Nc1ccccc1 (centres undefined) | -4.32
79 | CCC1CCCCCN1C(=O)c1ccc(N2CCC(O)CC2)cc1 (centres undefined) | -45.2

Source: ChEMBL document CHEMBL4513216, “Probing the Open Global Health Chemical Diversity Library for Multistage-Active Starting Points for Next-Generation Antimalarials” (ACS Infect Dis, 2020)
